# mIDH1 inhibitor: blocks human mutant IDH1 R132H enzyme; O75874; Potency, µM (doses to about 76.6 µM), for the others: top-dose activity change, negative = inhibition, most hits filed as inhibitors; 390,000 tested, 0.093% active; IDH1-R132H enzyme, NADPH consumption, diaphorase/resazurin fluorescence; also: potency is read from the fitted curve at half-maximal effect; % is scaled to controls: 0 for no effect and ±100 for the full control effect; nearly all actives have a fitted effect of over 65% in size
# Target sequence (O75874 whole entry R132H, stated change not applied): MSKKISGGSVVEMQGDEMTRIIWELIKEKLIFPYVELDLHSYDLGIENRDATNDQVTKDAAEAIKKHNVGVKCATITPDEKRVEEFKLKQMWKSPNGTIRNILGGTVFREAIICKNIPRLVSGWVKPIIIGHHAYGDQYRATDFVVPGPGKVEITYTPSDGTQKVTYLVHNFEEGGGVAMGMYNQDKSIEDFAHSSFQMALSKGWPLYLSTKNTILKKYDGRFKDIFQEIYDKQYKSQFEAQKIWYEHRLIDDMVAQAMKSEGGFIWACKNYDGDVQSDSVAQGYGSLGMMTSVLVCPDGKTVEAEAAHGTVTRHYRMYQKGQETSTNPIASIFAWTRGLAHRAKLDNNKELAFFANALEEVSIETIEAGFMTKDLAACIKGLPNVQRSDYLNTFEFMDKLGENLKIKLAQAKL
#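 IDH1-R132H (0.5 ug/mL) preincubated 30 min with compound, then NADPH (0.016 mM) and alpha-KG (2 mM) added; 80 min at RT, pH 7.5. Remaining NADPH coupled via diaphorase/resazurin to fluorescence (540/590 nm); concentration-response curves normalized to no-enzyme control.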
# Vif-APOBEC3F blk: Vif-A3F binding inhibition | HeLa A3F-eYFP + Vif (tagged APOBEC3F with the HIV-1 protein that degrades it), YFP fluorescence increase | 390,000 tested, 0.2% active | Potency, µM (series often up to 46.1 µM), for inactives: at the highest dose activity, negative = active; also: potency is read from the fitted curve at half-maximal effect; % of control where 0% means no effect; nearly all actives have a fitted effect of over 65% in size
#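 HeLa cells stably expressing Vif plus C-terminally eYFP-tagged A3F were seeded, incubated overnight at 37 deg C, dosed with compound, incubated overnight again at 37 deg C. Yellow fluorescence (Ex 488/Em 500-530) reported blocked Vif-mediated A3F-eYFP degradation.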
# PTHR1 ag: agonists of human PTHR1 parathyroid hormone receptor; Q03431; HEK293 GP2 PTHR1 cells, GloSensor cAMP luminescence, 1 h; Potency, µM (titrated, usually from 115 µM), for inactives: at the top dose activation, most hits filed as activators; 410,000 tested, 0.075% active; AID 743266; also: potency is read from the fitted curve at half-maximal effect; nearly all actives have a fitted effect of over 55% in size
#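 HEK-293-derived GP2 cells expressing PTHR1 and a GloSensor cAMP reporter, 3,000/well, plated overnight, given luciferin plus IBMX (each 0.5 mM as added) for 1 h at 37 °C, then compound for 1 h at 37 °C. Luminescence was read after 15 min at room temperature.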
# Vif-APOBEC3G blk: inhibitors of Vif-APOBEC3G interaction. Q9HC16. HeLa A3G-eYFP + Vif (tagged APOBEC3G with the HIV-1 protein that degrades it), YFP fluorescence, overnight. Potency, µM (highest dose often 46.1 µM), for the others: at the top dose activity, negative = active, usual class: inhibitors. 410,000 tested, 0.076% active; also: potency is read from the fitted curve at half-maximal effect; % is scaled to controls: 0 for no effect and ±100 for the full control effect; nearly all actives have a fitted effect of over 60% in size
# Target sequence (Q9HC16 whole entry, looked up): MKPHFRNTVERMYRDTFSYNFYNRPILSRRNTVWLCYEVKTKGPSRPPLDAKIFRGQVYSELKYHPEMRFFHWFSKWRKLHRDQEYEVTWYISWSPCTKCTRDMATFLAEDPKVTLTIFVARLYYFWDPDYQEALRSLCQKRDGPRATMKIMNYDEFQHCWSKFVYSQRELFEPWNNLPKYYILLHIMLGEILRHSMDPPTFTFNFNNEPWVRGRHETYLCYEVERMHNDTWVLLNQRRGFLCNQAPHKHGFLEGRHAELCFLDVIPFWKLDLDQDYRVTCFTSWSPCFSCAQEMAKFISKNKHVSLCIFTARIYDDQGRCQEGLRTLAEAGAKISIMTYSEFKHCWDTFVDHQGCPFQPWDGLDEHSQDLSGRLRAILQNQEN
#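 HeLa cells stably expressing Vif and C-terminally eYFP-tagged A3G, seeded overnight at 37 deg C, then exposed to compound by pintool overnight at 37 deg C. Rise in yellow fluorescence (Ex 488/Em 500-530, Acumen) marks blocked Vif-driven A3G degradation.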
# PINK1 expr mod: modulators of PINK1 expression. PINK1 immunofluorescence, high-content cytometry, 24 h. Potency, µM (titrated, usually from 76.6 µM), for inactives: at the highest dose activation (PINK1 increase), actives largely listed as activators. 410,000 tested, 0.2% active; active = well fitted activation curve with a large enough effect; inconclusive = small, poorly fitted or top-dose-only effect; cell line not stated here; also: potency is read from the fitted curve at half-maximal effect; % of control where 0% means no effect; nearly all actives have a fitted effect of over 65% in size
#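 PINK1 protein level read as immunofluorescence by microplate cytometer in a fixed, stained stable cell line after 24 h exposure to five compound concentrations, with CCCP as control.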
# LDHA inh: LDHA (human) enzyme inhibition. purified LDHA, NADH/diaphorase-resazurin fluorescence; active compounds read low. activity change, % (values are at about 110 or 230 µM). 480,000 tested, 0.15% active; in the data active = activity change below about -30%; inconclusive = mostly about -25% to -30%;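 also: plate controls were DMSO wells for no effect and wells without enzyme for full effect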
#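 Remaining NADH was detected by diaphorase (0.133 mg/mL) converting 37 µM resazurin to fluorescent resorufin, read at 0 and 20 minutes. The preceding 5-minute room-temperature reaction used 2 nM LDHA, 0.2 mM sodium pyruvate and 0.06 mM NADH at pH 7.4.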
# Active calls of the source: *; i = inactive; ? = inconclusive; . = no result given; ! = not active in a repeat; [ ] = another dose, or the depositor's remark. This is a sample that favours compounds with a hit; in the whole collection about 0.59% have one here. Unless noted, calls follow the shape of the dose curve; as a rule, active = well fitted curve in the direction sought with a large enough effect; inconclusive = small, poorly fitted or top-dose-only effect, or another doubt; inactive = no such curve, though single readings can be large; an effect the other way counts as inactive or inconclusive.
SMILES,mIDH1 inhibitor,Vif-APOBEC3F blk,PTHR1 ag,Vif-APOBEC3G blk,PINK1 expr mod,LDHA inh
COc1ccccc1N1CCN(C(C)C(=O)N2CC(C)OC(C)C2)CC1 (stereo not drawn),-4.2%,5.7%,-1.1%,-0.2%,-1.0%,-39.4*
Cc1oc(-c2cccs2)nc1CC(=O)N1CCC(C(=O)NCc2ccccc2)CC1,.,.,.,.,.,-24.2
Cc1ccccc1-n1c(SC(C)C(N)=O)nnc1-c1cccnc1 (stereo not drawn),-7.6%,-3.4%,?,-0.6%,10µM*,-4.7
S=C(Nc1cccc2ccccc12)Nc1cccc2ccccc12,4.9%,-7.9%,-9.9%,1.4%,9.5%,27.7
Cc1nn(-c2ccccc2)c2ncc(C(=O)c3cc(Cl)ccc3O)cc12,0.0%,9.3%,-13.0%,-1.9%,28.2µM*,1.0
COc1ccccc1N1CCN(C(=O)C(F)F)CC1,-2.5%,-3.9%,-10.2%[57.5 µM],-1.2%,16.7%[38.3 µM],0.1
CCNC(=S)NCc1ccccc1,.,.,.,.,.,-5.1
Cc1cc(C)c(/C=C/c2ccc3ccccc3n2)c(C)c1,.,.,.,.,.,9.9
COc1cc2c(cc1OC)-c1c(c(C(=O)NCCN3CCOCC3)nn1-c1cccc(Cl)c1)C2,.,.,.,.,.,4.7
COc1ccc(C(=O)/C=C/Nc2ccc([N+](=O)[O-])cc2C)cc1OC,12.5%,-5.7%,-47.4%,?,28.2µM*,1.9
CCN(C(=O)CN1C(=O)CN(C)C1=O)c1cccc2ccccc12,1.3%,7.4%,i,1.8%,-3.4%,-8.5
CCn1cc(C(=O)O)c(=O)c2cc(F)c(N/N=C/c3ccccc3[N+](=O)[O-])cc21,-6.3%,3.4%,-42.4%,2.6%,39.8µM*,-2.2
COc1ccc(NS(=O)(=O)c2ccc(-n3nnc4ccccc43)c([N+](=O)[O-])c2)cc1,3.4%,-2.3%,-26.4%[57.5 µM],1.9%,?,3.5
CSc1ccc(CN(C)CC(=O)Nc2c(F)cccc2F)cc1,7.2%,-2.7%,-24.3%,-3.8%,-0.2%,-32.7*
CCc1ccc(C(C)(c2ccc(O)cc2)c2ccc(O)cc2)cc1,.,.,.,.,.,7.6
Cc1ccc(CN(C(=O)c2ccc(C(N)=O)s2)C2CC2)o1,.,.,.,.,.,4.5
Cc1cc(N/N=C/c2ccc([N+](=O)[O-])o2)nc2ccccc12,-1.1%,?,-57.9%,11.2µM*,?,-8.1
Cc1cc(C)cc(NC(=O)CSc2nc(N)c(NC(=O)c3cccs3)c(=O)[nH]2)c1,-7.8%,5.5%,6.8%,-7.1%,-0.6%,-32.4*
Brc1ccc(CSc2ccc(-c3ccccn3)nn2)cc1,.,.,.,.,.,-31.1*
CC(C)CN(C(=O)COC(=O)c1ccc([N+](=O)[O-])s1)c1c(N)n(Cc2ccccc2)c(=O)[nH]c1=O,-1.2%,?,i,?,39.8µM*,-3.7
COc1ccc(C(=O)/C=C/Nc2cc(C)on2)c(OC)c1,14.2%,9.5%,-11.0%[57.5 µM],-3.9%,-15.7%[38.3 µM],-2.5
CC(=O)C1=C(C)NC(SCC(=O)c2ccc(Cl)cc2)=C(C#N)C1c1ccco1 (stereo not drawn),2.9%,25.1µM*,i,?,1.4%[38.3 µM],9.4
COc1ccc(Br)cc1CN1CCN(Cc2c[nH]c3ccccc23)CC1,8.5%,8.6%,i,-7.7%,-0.5%,-16.9
Cc1ccc2c(c1C)NC(=O)CC(c1ccccc1O)=N2,6.1%,11.2µM*,i,-3.8%,1.1%,-6.8
CC(C)CC[n+]1ccccc1/C=C/c1ccc(N(C)C)cc1,-10.5%,7.94µM*,-26.2%,10µM*,31.6µM*,-8.6
SMILES,mIDH1 inhibitor,Vif-APOBEC3F blk,PTHR1 ag,Vif-APOBEC3G blk,PINK1 expr mod,LDHA inh
C/C(=N/n1cnnc1)c1cccnc1,-0.3%,-5.7%,15.8µM*,-0.4%,3.4%,1.8
O=C(Nc1ccccc1)N1CCC(c2nc(-c3ccc(S(=O)(=O)N4CCOCC4)cc3)no2)CC1,6.4%,-1.4%,-14.7%[57.5 µM],?,12.6µM*,-5.1
COc1cc(/C=C2\SC(=Nc3cccnc3)NC2=O)cc(OC)c1OC,0.0%,25.1µM*,-20.4%,?,8.2%,-9.4
CS(=O)(=O)c1ccc(NCc2ccccc2F)c(S(C)(=O)=O)c1,.,.,.,.,.,0.8
CN(C)c1ccc(N=C=S)cc1,.,.,.,.,.,54.3
CN(C)CCOCCOc1ccccc1-c1ccccc1,2.3%,-0.8%,i,0.6%,0.4%[38.3 µM],-46.9*
CC1CCN(c2nc(-c3cccnc3)nc3scc(-c4ccccc4)c23)CC1,12.9%,2.5%,-32.5%,0.1%,1.7%,-1.6
COc1ccccc1CNCCCO,.,.,.,.,.,7.0
O=C(N/N=C/c1ccc(F)cc1)c1c(O)c2ccccc2[nH]c1=O,-0.9%,0.4%,i,0.9%,4.47µM*,4.5
Brc1ccc(-c2noc(-c3cccnc3)n2)o1,.,.,.,.,.,2.3
CCCCn1c(N)c(N(CCC(C)C)C(=O)COC(=O)c2ccc([N+](=O)[O-])s2)c(=O)[nH]c1=O,-1.0%,?,i,-23.3%,?,0.3
O=C(O)c1cccc(Nc2ncnc3ccc(Br)cc23)c1,2.9%,-2.9%,8.91µM*!,0.4%,2.6%,-9.2
N#Cc1cccc(NC(=O)CCc2ncc(-c3ccc(Cl)cc3)o2)c1,.,.,.,.,.,1.7
COc1ccccc1Nc1nc2nccc(-c3ccccc3OC)c2c(=O)[nH]1,.,.,.,.,.,-7.1
O=C(Nc1ccc(O)c(-c2nc3ccccc3o2)c1)c1cccc(F)c1,.,.,.,.,.,-0.2
CCN(CC)c1ccc(/C=N/N2C(=O)c3ccccc3C2=O)cc1,2.4%,4.2%,-20.6%,-1.5%,-0.4%,-3.2
COc1ccc(CN2CCN(Cc3c[nH]c4ccccc34)CC2)cc1,-1.3%,7.5%,i,2.0%,-0.5%,-33.7*
CCCN1C(=O)C(NC(C)=O)c2ccccc21 (stereo not drawn),-0.3%,-2.2%,i,-0.8%,-12.4%[38.3 µM],-3.7
Cc1ccc(-c2nc(CC(=O)NCc3ccccc3F)cs2)o1,.,.,.,.,.,-17.2
COc1ccccc1OCC(=O)N/N=C/C=C/c1ccc([N+](=O)[O-])o1,2.2%,10µM*,i,?,?,3.6
COc1ccc(CCNC(=O)C2CCN(S(C)(=O)=O)CC2)cc1OC,1.8%,-2.0%,i,1.0%,-0.5%[38.3 µM],5.1
C(#Cc1ccccc1)C[N+]1(CC#Cc2ccc(C#CC[N+]3(CC#Cc4ccccc4)CCOCC3)cc2)CCOCC1,.,.,.,.,.,33.8
CC[N+](C)(C(=O)O)/C(=C\c1ccccc1)c1ccnc2ccccc12 (stereo not drawn),.,.,.,11.2µM*,0.7%,-12.3
COc1ccc(CN2CCN(Cc3ccc(Br)cc3)CC2)c(OC)c1OC,5.4%,4.4%,-71.6%,2.5%,6.2%,-30.4*

# Screens as filed in PubChem BioAssay.
